ssDAF12 agonist – activates DAF-12 receptor from parasite S. stercoralis; HEK293 ssDAF-12/GRIP1 lit1-tk-luc reporter, luminescence; % of 3 µM dafachronic acid response; 370,000 compounds, 1% hits; activation, % at 6.8 µM;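 active = activation above the mean over all tested compounds plus 3 SD, cut at about 0.9% in these data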;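 also: 0% = DMSO-only wells and 100% = 3 µM delta7-dafachronic acid wells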
DAX1 inh-1 – NR0B1 (DAX1) inhibition; P51843; HEK293 Gal4-DAX1 luciferase reporter, luminescence; inhibition, % at 6.75 µM; 340,000 compounds, 0.99% hits;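 active = inhibition above the mean over all tested compounds plus 3 SD, cut at about 4.2% in these data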;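 also: 0% = DAX1-transfected cells with DMSO and 100% = empty-vector control cells with DMSO; inhibition shows as a rise in luminescence from relieved DAX1 repression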
DAX1 inh-2 – DAX1 (NR0B1) inhibition, primary screen. HEK293T StAR-luciferase reporter, SF-1/DAX-1 repression relief. inhibition, % at 6.8 µM. 370,000 compounds, 1.1% hits;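 active = inhibition above the mean over all tested compounds plus 3 SD, cut at about 3.6% in these data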;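 also: 0% = DAX-1 cells with DMSO and 100% = cells lacking DAX-1 with DMSO; higher inhibition means more luminescence from relief of DAX-1 repression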
hcDAF-12 act – activators of H. contortus DAF-12 nuclear receptor. 370,000 compounds, 1.4% hits. HEK293 hcDAF-12 lit1-tk-luc reporter, luminescence; 0% DMSO, 100% Δ7-dafachronic acid. activation, % at 6.8 µM;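 active = activation above the mean of all tested compounds plus 3 SD, cut at about 5.5% in these data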;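 also: 100% = response to 3 µM Δ7-dafachronic acid high control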
hgDAF-12 ag – hgDAF-12 agonism, primary luciferase screen; HEK293 GAL4-hgDAF12 UAS-luciferase reporter, agonist luminescence; normalized to butyrate control; activation, % at 6.8 µM; 370,000 compounds, 1.8% hits;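 active = activation above a cutoff set at the mean of all screened compounds plus 3 SD, cut at about 10% in these data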;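 also: 0% = DMSO wells and 100% = sodium butyrate wells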
hgDAF12 ag – hgDAF-12 agonism, confirmation assay. HEK293 GAL4-hgDAF12 luciferase reporter, agonist mode; percent of butyrate response. AID 743050. shares compounds with hgDAF-12 ag. 3,300 compounds, 80% hits. activation, % at 6.8 µM;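 active = mean activation over triplicate wells above the hit cutoff derived from the earlier primary screen, cut at about 11% in these data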;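 also: 0% = DMSO low control and 100% = 2 mM sodium butyrate high control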
LXR ag 2 – counter-screen for DAF-12 agonists: agonists of human LXR-beta; shares compounds with hgDAF-12 ag; HEK293 Gal4-LXR luciferase reporter, 24 h; activation, % at 6.8 µM; 3,300 tested, under 10 active;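 active = mean activation of the triplicate above a set limit carried over from the primary screen, none filed active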
Target sequence (P55055 whole entry, looked up, the tested form may be a part): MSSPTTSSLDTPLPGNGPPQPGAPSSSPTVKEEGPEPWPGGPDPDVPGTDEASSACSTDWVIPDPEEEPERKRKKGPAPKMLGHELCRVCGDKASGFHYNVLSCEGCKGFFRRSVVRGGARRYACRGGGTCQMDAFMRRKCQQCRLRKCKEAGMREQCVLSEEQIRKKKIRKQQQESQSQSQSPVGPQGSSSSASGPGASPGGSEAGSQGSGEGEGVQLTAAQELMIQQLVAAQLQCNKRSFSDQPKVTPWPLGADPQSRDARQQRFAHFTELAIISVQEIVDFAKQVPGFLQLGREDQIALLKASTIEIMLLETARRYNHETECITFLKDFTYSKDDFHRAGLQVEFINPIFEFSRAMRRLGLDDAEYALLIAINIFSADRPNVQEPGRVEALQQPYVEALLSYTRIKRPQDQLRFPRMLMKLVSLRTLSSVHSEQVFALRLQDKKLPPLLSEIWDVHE
Starred values were filed as active, the others as inactive; · = not tested or not shown. Sampled rows, rich in hits. Any-hit rate of the full collection: about 4.1%.

SMILES | ssDAF12 agonist | DAX1 inh-1 | DAX1 inh-2 | hcDAF-12 act | hgDAF-12 ag | hgDAF12 ag | LXR ag 2
CCOC(=O)c1sc(NC(=O)Nc2ccccc2)cc1C | 0 | 0 | 3 | 6 | 17* | 23* | 1
Nc1nc(Nc2cccc(F)c2)nc2ccccc12 | 0 | 3 | 1 | 6.1* | 14* | 16* | 1
FC(F)(F)c1cnc2c(-c3ccccc3)n[nH]c2c1 | 0 | · | 1 | 4 | 14* | 7 | 0
CCN(C[C@H]1[C@@H](c2ccc(C3=CCCC3)cc2)[C@H](CO)N1C(=O)c1cccnc1)S(=O)(=O)c1ccccc1[N+](=O)[O-] | -1 | · | 0 | -2 | 0 | · | ·
CC(=O)Nc1c(-c2ccc(C(F)(F)F)cc2)nc2ncccn12 | 0 | · | -1 | 0 | 1 | · | ·
C=CCN1[C@H](CC(C)C)COc2cccc(F)c2S1(=O)=O | -1 | · | -1 | 0 | 0 | · | ·
COc1ccc(/C=C/C(=O)c2ccc3c(c2)OCO3)c(OC)c1 | 0 | 3 | 3 | 4 | 24* | 17* | 1
CCOc1ccc(OCc2cccc(C(=O)N3CCCCCC3)c2)cc1 | 0 | -6 | 3.8* | 5 | 16* | 16* | 1
CCOc1ccc(-n2c(COc3ccc(C)cc3)nnc2SCC(=O)c2ccc3ccccc3c2)cc1 | -2 | · | -1 | -2 | -2 | · | ·
COc1cc(CCCN2C(=S)NC[C@H]2Cc2ccc(O)cc2)cc(OC)c1OC | -1 | -1 | -2 | -1 | -2 | · | ·
COC(=O)C1=C(C)N(Cc2cccc(C(F)(F)F)c2)C(=NCC2CC2)NC1c1ccccc1 (centres undefined) | -1 | · | 1 | 0 | -1 | · | ·
COc1ccccc1OCCC(=O)OCCN1C(=O)c2ccccc2C1=O | -1 | -1 | 0 | -1 | 0 | · | ·
C=CCN1C(=O)[C@H](CC(=O)N2CCN(C(=O)C3CC3)CC2)[C@@]2(C(=O)OCC)CCCC=C12 | -1 | · | -1 | -1 | 3 | · | ·
COC(=O)[C@]12C[C@H](CC(=O)N3CCC(c4ccccc4)CC3)C(=O)N(CCc3ccc(OC)c(OC)c3)C1=C[C@H](C1CCCC1)O[C@@H]2C | -2 | · | -1 | 1 | 4 | · | ·
O=C(Nc1ccc(F)cc1)OCc1cn(Cc2ccc(C(F)(F)F)cc2)nn1 | -1 | · | 0 | -3 | -2 | · | ·
O=C(OC12CCCN(C1)/C(=C/c1ccccc1)C2)C1CCCCC1 (centres undefined) | -1 | · | -1 | -1 | -1 | · | ·
COc1ccccc1CCn1cnc(-c2cccc(Cl)c2)c1CC(C)C | -1 | · | -2 | -2 | -1 | · | ·
CC(C)CC(=O)Nc1nnc(-c2ccco2)s1 | 0 | 0 | 2 | 2 | 6 | · | ·
COC(=O)C1=C(C)N(Cc2ccccc2C(F)(F)F)C(=NCc2ccc3c(c2)OCO3)NC1c1cccc(Cl)c1 (centres undefined) | 0 | · | -1 | 2 | 2 | · | ·
Cn1ccc2cc(OCc3ccccc3)ccc21 | 1.4* | 3 | 4.2* | 4 | 22* | 15* | 1
C=CCNc1ncnc2c1cnn2-c1cccc(C)c1 | -1 | 2 | 6.3* | 2 | 17* | 16* | 1
C=CCOc1cccc(/C=C/c2nc3ccccc3c(=O)[nH]2)c1 | 1.3* | 4 | 3 | 4 | 15* | 16* | 1
CC(=O)c1ccc(OCc2cc(C(=O)N3CCN(c4ccccc4)CC3C)no2)cc1 (centres undefined) | -1 | 2 | 3 | 6.1* | 21* | 18* | 1
O=C(Nc1ccc2c(c1)CCC2)Nc1ccc2c(c1)OCO2 | -1 | 2 | 1 | 1 | 14* | 14* | 1
CCCCc1ccc2nc(NC(=O)c3ccco3)sc2c1 | 0 | · | · | 5 | 22* | 19* | 1
SMILES | ssDAF12 agonist | DAX1 inh-1 | DAX1 inh-2 | hcDAF-12 act | hgDAF-12 ag | hgDAF12 ag | LXR ag 2
CC(=O)Nc1ccc(-c2csc(NCc3ccco3)n2)cc1 | -1 | 1 | 1 | 2 | 15* | 12* | 0
COc1cc(NC(=O)c2cc(C(C)C)on2)c(OC)cc1Cl | 0 | 0 | 0 | 4 | 2 | · | ·
O=C1c2ccccc2CN2C(=O)c3ccccc3CN12 | 0 | 1 | -1 | 0 | 1 | · | ·
O=C(NCCN1CCOCC1)c1cc(-c2ccc(Br)cc2)on1 | -1 | 1 | 0 | 0 | 0 | · | ·
Clc1ccc2nc(N3CCCCC3)[nH]c2c1 | 0 | 1 | 4.5* | 5.7* | 20* | 17* | 1
O=C(N1CCC(C(O)(c2ccccc2)c2ccccc2)CC1)n1ncc(C(O)(c2ccccc2)c2ccccc2)n1 | -2 | · | · | -5 | -11 | · | ·
O=C(Nc1cccc(C(=O)O)c1)Nc1ccccc1Cl | 0 | -8 | 2 | 3 | 18* | 9 | 1
COc1cc(/C=C/c2ccc3cccc(O)c3n2)cc(Cl)c1OC | 0 | 1 | 0 | 2 | 14* | 17* | 1
Cc1ccc(-c2nnc3n2N=C(c2ccc(-c4ccccc4)cc2)CS3)cc1 | -2 | · | -2 | -4 | -1 | · | ·
CCn1c(Cc2cccs2)nnc1SCC(=O)Nc1ccc(OCc2ccccc2)cc1 | -2 | · | -2 | -1 | 7 | · | ·
CC(C)(C)C(=O)Nc1nc2ccc(S(C)(=O)=O)cc2s1 | -1 | 3 | 0 | 3 | 14* | 13* | 0
COc1ccc(N(C)C(=O)c2sc(Cl)nc2C)cc1 | -1 | 0 | 0 | -1 | 0 | · | ·
O=C(Nc1ccc(N2CCCC2)c(Cl)c1)c1cccs1 | 0 | 0 | 4.0* | 5 | 20* | 19* | 1
O=C(NCC1CCCO1)c1cc(-c2ccccc2F)no1 (centres undefined) | 0 | 2 | 1 | 5.6* | 20* | 33* | 0
Cn1c2ccccc2c2nnc(SCC(=O)Nc3cccc(O)c3)nc21 | 0 | -3 | 0 | 1 | 5 | · | ·
CC/C(=N\Nc1nncc2ccccc12)c1ccc(F)cc1 | 0 | 0 | 1 | 4 | 16* | 16* | 1
CC(=O)Nc1cccc(/C(C)=N/Nc2nc3ccccc3s2)c1 | 0 | 3 | 3 | 4 | 15* | 13* | 1
CCn1nccc1C(=O)Nc1nccs1 | -1 | 1 | 0 | 3 | 2 | · | ·
